PubChem BioAssay (EPA / NIEHS)
The source made the active and inactive calls. The calls were made as follows: active = hit-call score of the fitted dose curve at least 0.9, where 1 is the maximum; inactive = score below 0.9.

Read-out: Forkhead box O3 (FOXO3), FOXO3 (gene 2309)
Assay: LTEA_HepaRG_FOXO3: Life Technologies and Expression Analysis (LTEA) Assay for Forkhead box O3 (FOXO3) using HepaRG (AID 2283459)
Settings: mRNA level, 48 h; actives raise or lower the signal
Procedure: LTEA_HepaRG is a cell based, multiplexed-readout assay that uses HepaRG, a human liver cell line, with measurements taken at 48 hours after chemical dosing on a 96-well plate.LTEA_HepaRG_FOXO3 is one of 102 assay component(s) measured in the LTEA HepaRG cell culture assay. It is a marker of Cell proliferation, survival, death.Data from the assay component LTEA_HepaRG_FOXO3 was analyzed into 1 endpoint. This assay endpoint, LTEA_HepaRG_FOXO3, was analyzed with bidirectional fitting relative to DMSO as the negative control and baseline of activity. Using a type of inducible reporter, measures of mRNA induction for gain or loss-of-signal activity can be used to understand regulation of transcription factor activity. To generalize the intended target to other relatable targets, this assay endpoint is annotated to the dna binding intended target family, where the subfamily is forkhead box protein.
A total of 1060 chemcials from the ToxCast library were tested in eight-point concentration-response experiments. Cell culture and cytotoxicity assays were conducted at Thermo Fisher Scientific's Custom Services facility (Madison, WI). A single lot of human HepaRG cells (Thermo Fisher Scientific, Frederick, MD) was used for the cell culture experiments. 96-well format collagen type I coated plates of human HepaRG cells were prepared using established methods. Briefly, cryopreserved HepaRG cells were thawed, plated at a density of approximately 100,000 cells/well in HepaRG Thaw, Plate, and General Purpose media (HPRG770, Thermo Fisher Scientific), and incubated for 48 hours. 0.5% DMSO was selected as vehicle control to balance the requisite need of DMSO in HepaRG cultures to maintain differentiation (for example, baseline metabolism, proportions of hepatocytes vs. cholangiocytes), while enabling further hepatic receptor pathway activation (for example, PXR and CAR) in response to chemical exposure. 48 hours after plating, the culture medium was replaced with HepaRG Serum-Free Incudtion Media. Cells were exposed to each test chemical in duplicate and maintained in CO2 incubators for another 48 hours. Chemical plates were thawed to room temperature and 200x concentrations of treatment groups were prepared. 8-point conentration-reponse curves were made with the highest exposure at 100 uM, followed by half-log dilutions, all in 0.5% DMSO. Each test plate contained variouse controls, induction positive controls (1mM phenobarbital), cytotoxicity positive controls ([…] aflatoxin B1), vehicle controls (0.5% DMSO), and total lysis controls (0.5% DMSO). Cell morphology images were taken using an Essen IncuCyte FLR automated microscope, with six 96-well plates imaged in about 24 minutes. Images were captured and exported and JPEG files. Spent culture media was transfered to black-well plates for the LDH assay, and remaining media was sorted at -80 C for later use. Cells were treated with RLT buffer and frozen until shipped for gene expression analysis. Total RNA was isolated from the cell suspension in 75 uL of Buffer RLT (Qiagen, Germantown, MD 20874) by Quintiles/Expression Analysis (Durham, NC) using a custom isolation procedure. Total RNA from each plate well was transferred to a preamplification plate. Fluidigm's 96.96 Dynamic ArrayTM (Fluidigm, Amsterdam, the Netherlands) technology was used for gene expression analyses by quantitative reverse transcription polymerase chain reaction (qRT-PCR, performed by Quintiles/Expression Analysis, Durham, NC)89. Standard TaqManTM Assays (Applied Biosystems/ThermoFisher Scientific, Foster City, CA) were used to assess the expression of 93 genes selected based on their selectivity and sensitivity to important hepatic receptors known to be modulated by environmental chemicals; importance in human hepatocyte functionality; and hepatotoxicity. […]

SMILES | outcome | AC50
CCCCC(O)(Cn1cncn1)c1ccc(Cl)cc1Cl (stereo not given) | inactive | 
CC(C)Nc1nc(Cl)nc(NC(C)C)n1 | inactive | 
CCCCC(C#N)(Cn1cncn1)c1ccc(Cl)cc1 (stereo not given) | inactive | 
CC(C)Oc1cccc(NC(=O)c2ccccc2C(F)(F)F)c1 | inactive | 
CC(C)N1C(=O)N(c2ccccc2)CSC1=NC(C)(C)C | inactive | 
CCN(CC)c1nc(C)cc(OP(=S)(OC)OC)n1 | inactive | 
CSC(=O)c1c(C(F)F)nc(C(F)(F)F)c(C(=O)SC)c1CC(C)C | inactive | 
CC1(C)CON(Cc2ccccc2Cl)C1=O | inactive | 
COCc1cnc(C2=NC(C)(C(C)C)C(=O)N2)c(C(=O)O)c1 (stereo not given) | inactive | 
CC(C)NC(=O)N1CC(=O)N(c2cc(Cl)cc(Cl)c2)C1=O |  | 7.56 µM (active)
C=C(C)CN(CC)c1c([N+](=O)[O-])cc(C(F)(F)F)cc1[N+](=O)[O-] | inactive | 
Cc1c(COC(=O)[C@@H]2[C@H](/C=C(\Cl)C(F)(F)F)C2(C)C)cccc1-c1ccccc1 | inactive | 
Cc1ccc(N=CN(C)C=Nc2ccc(C)cc2C)c(C)c1 | inactive | 
CCOc1cc(C(C)(C)C)ccc1C1COC(c2c(F)cccc2F)=N1 (stereo not given) | inactive | 
CCN(CC)C(=O)C(C)Oc1cccc2ccccc12 (stereo not given) | inactive | 
OC(c1ccc(Cl)cc1)(c1ccc(Cl)cc1)C(Cl)(Cl)Cl | inactive | 
CC(C)C1(C)N=C(c2ncccc2C(=O)O)NC1=O (stereo not given) | inactive | 
COP(=S)(OC)SCn1nnc2ccccc2c1=O | inactive | 
Cc1cc(C)nc(Nc2ccccc2)n1 | inactive | 
Clc1nc(Cl)nc(Nc2ccccc2Cl)n1 | inactive | 

SMILES | outcome | AC50
CC(C)N1C(=O)c2ccccc2NS1(=O)=O | inactive | 
Nc1c(Cl)c(Cl)nc(C(=O)O)c1Cl | inactive | 
Cc1cnc(C2=NC(C)(C(C)C)C(=O)N2)c(C(=O)O)c1 (stereo not given) | inactive | 
COP(=S)(OC)Oc1ccc([N+](=O)[O-])c(C)c1 | inactive | 
Nc1c(Cl)c(F)nc(OCC(=O)O)c1Cl | inactive | 
CNC(=O)Oc1cccc2ccccc12 | inactive | 
COC(=O)NC(=S)Nc1ccccc1NC(=S)NC(=O)OC | inactive | 
CCC(C)n1c(=O)[nH]c(C)c(Br)c1=O (stereo not given) |  | 14.3 µM (active)
N#Cc1c(Cl)cccc1Cl | inactive | 
CS(=O)(=O)c1cc(C(F)(F)F)ccc1C(=O)c1cnoc1C1CC1 | inactive | 
COC(=O)N(C(=O)N1CO[C@@]2(C(=O)OC)Cc3cc(Cl)ccc3C2=N1)c1ccc(OC(F)(F)F)cc1 | inactive | 
CCOP(=S)(OCC)Oc1nc(Cl)n(C(C)C)n1 | inactive | 
Nc1cnn(-c2ccccc2)c(=O)c1Cl | inactive | 
CC1(C)CCC(=Cc2ccc(Cl)cc2)C1(O)Cn1cncn1 (stereo not given) | inactive | 
CC(C)(C)C(=O)C(Oc1ccc(Cl)cc1)n1cncn1 (stereo not given) | inactive | 
N#CN=C1SCCN1Cc1ccc(Cl)nc1 | inactive | 
N#Cc1c[nH]cc1-c1cccc2c1OC(F)(F)O2 |  | 12.3 µM (active)
CCCN(CC)CC1COC2(CCC(C(C)(C)C)CC2)O1 (stereo not given) | inactive | 
COc1cc(OC)nc(NC(=O)NS(=O)(=O)c2ncccc2OCC(F)(F)F)n1 | inactive | 
CCOP(=O)(OCC)Oc1nc(Cl)c(Cl)cc1Cl | inactive | 
